FLuc inh – firefly luciferase inhibition. P08659. purified firefly luciferase, luminescence, 8 min. Potency, µM (titrated, usually from 57.1 µM), without a hit: at the top dose activity change, negative = inhibition, most hits filed as inhibitors. 72,000 compounds, 2.2% hits. AID 411; active = well fitted inhibition curve with a large enough effect; inconclusive = small, poorly fitted or top-dose-only effect; note: % is set by controls: 0 for no effect and ±100 for the full control effect; nearly all actives have a fitted effect of over 40% in size
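Inhibition of light generation by firefly luciferase from ATP and luciferin was profiled with concentration-response curves per sample, ATP held at 10 uM within the enzyme's linear range. Plates were read by luminescence after an 8-minute ambient incubation.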
PK Bst – pyruvate kinase (B. stearothermophilus) modulation | purified pyruvate kinase, luminescence ATP production; ribose 5-phosphate activator present at AC10 | Potency, µM | 51,000 compounds, 1.2% hits | AID 361; in the data active = potency below about 11 µM; inconclusive = mostly about 12 µM to 25 µM;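 the screen sought inhibitors and activators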;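 note: scaled between full activation by ribose 5 phosphate and full inhibition by luteolin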
GBA activity – modulators of human glucocerebrosidase; P04062; purified enzyme, resorufin glucoside fluorescence (screen aimed at inhibitors), 20 min; Potency, µM; 48,000 compounds, 1.1% hits; in the data active = potency below about 15 µM; inconclusive = mostly about 16 µM to 33 µM;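 note: the screen sought inhibitors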
Target sequence (P04062 whole entry, looked up): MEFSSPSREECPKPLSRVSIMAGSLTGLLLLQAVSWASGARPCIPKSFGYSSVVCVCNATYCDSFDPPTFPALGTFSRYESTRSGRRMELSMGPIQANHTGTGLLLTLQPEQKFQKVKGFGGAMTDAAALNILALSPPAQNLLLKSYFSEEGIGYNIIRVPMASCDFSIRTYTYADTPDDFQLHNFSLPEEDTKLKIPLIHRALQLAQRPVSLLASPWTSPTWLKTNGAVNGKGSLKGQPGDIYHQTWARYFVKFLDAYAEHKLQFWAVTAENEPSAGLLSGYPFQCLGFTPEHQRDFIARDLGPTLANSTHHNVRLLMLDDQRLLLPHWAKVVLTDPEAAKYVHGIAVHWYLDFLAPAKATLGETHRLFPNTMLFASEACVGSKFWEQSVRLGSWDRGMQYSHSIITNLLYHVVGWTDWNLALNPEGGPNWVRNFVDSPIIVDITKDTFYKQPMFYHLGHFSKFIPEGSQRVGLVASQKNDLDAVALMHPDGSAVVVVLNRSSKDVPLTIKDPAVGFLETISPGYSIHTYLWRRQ
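Normal human glucocerebrosidase (0.2 nM final) was assayed with resorufin β-D-glucopyranoside (30 uM final) in 50mM citric acid/KH2PO4, 10mM sodium taurocholate, 0.01% tween-20, pH 5.9. Compounds were titrated; fluorescence (Ex 548, Em 600) read after 20 min at RT.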
* = called active by the depositor; i = inactive; ? = inconclusive; . = no result given; ! = not active in a repeat; [ ] = another dose, or the depositor's remark. Sampled rows, rich in hits. Any-hit rate of the full collection: about 3.2%. Potency is the fitted concentration of half-maximal effect.

SMILES	FLuc inh	PK Bst	GBA activity
c1ccc2nc3c(nc2c1)sc1nc2ccccc2n13	-1%	?	>77
CC(=O)OC[C@@H]1O[C@@H](O/N=C2/C[C@@H](O)[C@@H](O)[C@@H]3[C@@H]4C(=O)N(Cc5ccc6c(c5)OCO6)C(=O)[C@H]4CC[C@H]23)[C@H](OC(C)=O)[C@H](OC(C)=O)[C@@H]1OC(C)=O	1%[11.4 µM]	.	.
O=C(Nc1cccc(-c2cnc3ccccc3n2)c1)c1ccco1	-10%	?	>77
CC(C)N1C(=O)CCC1C(=O)N1CCC(Cc2ccccc2)CC1 (stereo not given)	2%	.	.
CCOC(=O)C1CCCN(C(=O)Cn2cnc3c2c(=O)n(C)c(=O)n3C)C1 (stereo not given)	2%	.	.
CN(C)c1ncc2nc(-c3ccccc3)c(=O)n(CCC#N)c2n1	1%[11.4 µM]	.	.
Cc1onc(-c2c(F)cccc2Cl)c1C(=O)Nc1nc2c(s1)CCCC2	0%	>57	?
CCOc1ccc(CCNC(=O)C2CCCN(c3nn4c(=O)cc(C)nc4s3)C2)cc1 (stereo not given)	0%	>57	>77
Cc1ccsc1C(=O)OCc1csc(-c2ccccc2)n1	7.9µM*	7.1*	>77
O=c1c(CCc2ccccc2)nc2cnc(N3CCOCC3)nc2n1CCc1ccccc1	1%[11.4 µM]	.	.
CCOc1ccc(-c2nn3c(-c4ccc(OC)cc4)nnc3s2)cc1	0%[25.5 µM]	>11	.
CC1(C)Cc2ccccc2-c2nnc(-c3cccnc3)n21	1%	>57	>77
COc1cccc(N2CCN(Cc3nc(N)nc(N4CCCc5ccccc54)n3)CC2)c1	2%	>57	11*
C[C@@H]1c2ccccc2CN1CC1=NCCN1	1%	.	.
O=C(Nc1cccc(-c2nc3cc(Cl)ccc3o2)c1)C1CCCO1 (stereo not given)	-11%	i	.
O=c1c2ccccc2ncn1Cc1nc2ccccc2s1	-37%	i	>77
COc1ccc(CNc2ncnc3ccc(-c4cccc(NS(C)(=O)=O)c4)cc23)c(OC)c1	2%[2.29 µM]	.	.
COc1ccc2nc(SCc3nc(N)nc(Nc4ccccc4)n3)[nH]c2c1	13µM*	.	.
CCC12CN3CC(CC)(CN(C1)C3c1ccc(OC(C)C)cc1)C2=O (stereo not given)	1%	>57	4.3*
Cc1ccc2c(c1)N(CC(=O)NCC1COc3ccccc3O1)C(=O)CO2 (stereo not given)	0%	.	.
COc1ccc2nc(SCC(N)=O)[nH]c2c1	0%	>57	>77
CCOc1ccc2c(c1)sc(=NC(=O)C1CC1)n2C	13µM*	i	.
O=C(NC1CC1)c1ccc(-c2nc3ccccc3s2)s1	1.6µM*	0.8*	>77
O=C(Nc1cccc2nsnc12)c1cccs1	16µM*!	>11	?
N#CC(=C1CCCC1)c1nc(-c2ccccc2O)cs1	13µM*	7.7*	>77
SMILES	FLuc inh	PK Bst	GBA activity
COc1ccc(Cl)cc1C(=O)Nc1ccc(NC(=O)c2ccco2)cc1	2%	.	.
Cc1occc1C(=O)Nc1sc2c(c1C(N)=O)CCCCC2	13µM*	i	>77
C=CCNc1oc(-c2ccc(OCC)cc2)nc1C#N	-2%	5.3*	?
O=C(NCCN1CCOCC1)c1cc(-c2ccc(O)cc2)on1	1%	.	.
COc1cc(C)cc2c(-c3c(O)cc(O)c4c3C[C@H](C)N[C@@H]4C)cc(-c3cc(-c4c(O)cc(O)c5c4C[C@H](C)N[C@@H]5C)c4cc(C)cc(OC)c4c3O)c(O)c12	1%[11.4 µM]	.	.
Cc1cc2n(n1)C(c1ccc(N(C)C)cc1)Nc1ccccc1-2 (stereo not given)	25µM*	?	>77
COc1ccc(O[C@H]2C=C[C@@H](c3ccccc3)O[C@H]2COC(=O)CC/C(C)=N\O[C@@H](C)CN2CCCc3nc(C)c(C)cc32)cc1	1%[11.4 µM]	.	.
Cn1nnc(NC(=O)c2ccc(C(C)(C)C)cc2)n1	10µM*	?	.
COCCNC(=O)c1sc2nc(-c3ccccc3)cn2c1C	-14%	.	>77
COc1ccccc1C(=O)Nc1ccccn1	16µM*	?	>77
COC(=O)CNc1c(-c2ccccn2)nc2ccc(Br)cn12	13µM*	?	>77
Brc1cccc(-c2nnco2)c1	1%	>57	>77
COc1ccccc1NC(=O)CN1CCN(CC(=O)Nc2ccc(F)cc2)CC1	-4%	>57	i
O=C(/C=C\Nc1ccc2c(c1)OCO2)c1ccccn1	0.63µM*	.	.
Cc1ccsc1C(=O)OCC(=O)N1CCOCC1	4%	>57	>77
COc1ccc(OC(C)C(=O)N2CCc3ccccc3C2)cc1 (stereo not given)	1%	i	>77
C/C(CCN1CCCc2nc(C)c(C)cc21)=N\OC[C@@H](C)[C@H](OCc1ccccc1)C(C)C	0%[11.4 µM]	.	.
Nc1c(C(=O)Nc2ccc3c(c2)OCCO3)nnn1CCc1ccccc1	16µM*	.	.
Cc1nc2ccccc2c(=O)n1/N=C/c1cn(-c2ccccc2)nc1-c1cccs1	3.2µM*	.	>77
CCNc1ncc2nc(-c3ccccc3)c(=O)n(-c3ccc(OC)cc3)c2n1	1%[11.4 µM]	.	.
N#CCCn1c(=O)c(-c2cccs2)nc2cnc(Oc3cccc(Cl)c3)nc21	0%[11.4 µM]	.	.
CCOC(=O)C1CCN(c2ncnc3c2[nH]c2cccc(OC)c23)CC1	-3%	.	>77
O=C(Cn1cc2c(n1)CCCC2)N1CCCc2ccccc21	-1%	.	.
Cc1cc(C(=O)Nc2sc3c(c2C#N)CCCCC3)cs1	16µM*	i	>77
CN(Cc1ccco1)c1ccnc(-c2ccoc2)n1	1%[2.29 µM]	.	.
SMILES	FLuc inh	PK Bst	GBA activity
N=C1[C@@H](O)[C@]2(I)c3ccccc3N3C(=N)[C@H](O)[C@@H]4c5ccccc5N1[C@@H]4[C@@H]32	-7%[11.4 µM]	.	.
C=CC[C@@H]1C=C[C@H](ON=C(C)C)[C@H](CO)O1	2%[11.4 µM]	.	.
O=C(O)c1cc2ccccc2c(S(=O)(=O)O)c1O	3%[11.4 µM]	.	.
CCOC(=O)c1sc(NC(=O)c2ccc(C)o2)nc1C	13µM*	.	.
Cc1cccn2cc(-c3ccccc3)nc12	10µM*	?	>77
O=c1c2ccccc2cnn1-c1nc2ccccc2s1	0.16µM*	0.16*	>77
COc1ccc(S(=O)(=O)N(C)c2ccc(OCC(=O)Nc3cc(C)on3)cc2)cc1	-1%	>57	.
CC(C)c1ccc2oc(-c3cc(N)ccc3O)nc2c1	0.5µM*	.	.
C=CC[C@@H]1C=C[C@@H](O/N=C(/C)CCC(=O)OC[C@@H]2O[C@H](C#Cc3ccccc3)C=C[C@@H]2Oc2ccc(C)cc2)[C@@H](CO)O1	2%[11.4 µM]	.	.
N#Cc1cccc(NC(=O)N2CCC3(CC2)CCN(C(=O)c2ccco2)CC3)c1	2%[11.4 µM]	.	.
CCOc1cc(-c2nc(-c3ccc(OC)cc3)no2)cc(OCC)c1OCC	1%	.	.
CCOC(=O)C1CCN(c2ncnc3c2oc2ccc(Cl)cc23)CC1	2%	?	13*
O=S(=O)(c1ccccc1S(=O)(=O)N1CCCCC1)N1CCCCC1	4%	>57	>77
COc1ccc(-n2c(=O)c(-c3cccs3)nc3cnc(OC)nc32)cc1	2%[11.4 µM]	.	.
O=C(Nc1nc(-c2cccs2)cs1)c1ccc(Cl)s1	-15%	.	.
O=C(Nc1ccccc1O)c1ccc(Cl)cc1	16µM*	.	.
CCN(CC)c1ccc(-c2nn3c(-c4cccnc4)nnc3s2)cc1	-3%[25.5 µM]	5.2*	.
CCCCCOC(=O)c1[nH]c2c(c1C)C(=O)C(C(=O)OC)C(C)C2 (stereo not given)	?	>57	?
Cc1cc(NC(=O)c2cccc(F)c2)ncc1NC(=O)c1ccco1	16µM*	.	>77
O=c1ccn([C@H]2O[C@H](CO)[C@@H](O)[C@@H]2O)c(=O)[nH]1	1%[11.4 µM]	.	.
O=C(Nc1ccc2c(c1)OCO2)c1ccncc1	-5%	.	.
Clc1ccc(OCc2nc(-c3ccncc3)no2)c(Br)c1	7.9µM*	.	.
c1cncc(-c2nnc(-c3cccs3)o2)c1	-1%	>57	>77
COc1ccc(-c2nc3cnc(N(C)C)nc3n(C3CC3)c2=O)cc1	-13%[11.4 µM]	.	.
Clc1ccc2nc(N3CCCCC3)sc2c1	?	i	>77
CCCCNC(=O)[C@@H]1Cc2ccccc2N1C(=O)[C@H](N)CC	2%	.	.
CN1CCN(c2ncc3ncc(=O)n(-c4ccccc4)c3n2)CC1	-2%[11.4 µM]	.	.
